This passage reports Potency results from PubChem BioAssay (NCATS).

Inconclusive results are not listed. Where a call stands in place of a potency, no number is given. Active and inactive are the calls of the source. Calls come from the whole dose curve; as a rule, active = well fitted inhibition curve with a large enough effect; inconclusive = small, poorly fitted or top-dose-only effect; inactive = flat fitted curve, though single readings scatter.
Potency is the fitted concentration of half-maximal effect.

The first experiment relates to CP265. In words: qHTS profiling for inhibitors of Plasmodium falciparum proliferation (AID 504749). Note: nearly all actives have a fitted effect of over 60% in size. As to conditions: P. falciparum in erythrocytes, SYBR Green DNA, 72 h; series mostly up to 28.7 µM. The method in brief:
(§1)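 In a 72 h erythrocytic culture (37 C, humidified, 5% CO2) at 2.5% hematocrit and 0.3% starting parasitemia, compounds were tested; SYBR Green I in detergent lysis buffer stained parasite DNA overnight.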
On the technique in general: qHTS replaces the single test concentration by a dilution series.
For the molecule `C#C[C@]1(O)CC[C@H]2[C@@H]3CCc4cc(OC)ccc4[C@H]3CC[C@@]21C`, the Potency entry is “inactive”.

As for `CCCCNC(=O)NS(=O)(=O)c1ccc(N)cc1`, the Potency entry is “inactive”.

Regarding `Nc1ccc(C(=O)NCC(=O)O)cc1`, the Potency result was “inactive”.

Take `OC1C(O)C(O)C(O)C(O)C1O` (stereo not given): the Potency result was “inactive”.

Consider `O=S(=O)(O)c1ccc(O)cc1`, for which the Potency result was “inactive”.

Turning to `COc1cc(C(=O)NCc2ccc(OCCN(C)C)cc2)cc(OC)c1OC`, the Potency entry was “inactive”.

As to `COc1cc(C)nc(-n2nc(C)cc2OC)n1`, the Potency result was “inactive”.

Regarding `CC(=O)Oc1ccc(C)cc1`, the Potency entry is “inactive”.

Regarding `CC(=O)NC(=O)c1ccccc1O`, the Potency entry was “inactive”.

Consider `FC(F)(F)C(F)(F)C(F)(F)C(F)(F)C(F)(F)C(F)(F)C(F)(F)C(F)(F)Br`, for which the Potency result was “inactive”.

In the case of `c1ccc(-c2nc[nH]c2-c2ccccc2)cc1`, the Potency entry was “inactive”.

`CCNC(=O)NCc1cccc(Cl)c1`: the Potency result was “inactive”.

Consider `O=C(O)Cc1csc(-c2ccc(Cl)cc2)n1`, for which the Potency entry was “inactive”.

Regarding `Nc1nc(-c2ccccc2)c(Br)c(=O)[nH]1`, the Potency result was “inactive”.

As to `O=c1[nH]c(=O)n([C@H]2C[C@H](O)[C@@H](CO)O2)cc1F`, the Potency result is “inactive”.

With `CC(=O)Nc1ncc([N+](=O)[O-])s1`, the Potency result was “inactive”.

As to `Cc1cccc(C)c1NC(=O)CN1CCCCCC1`, the Potency result is “inactive”.

`CC[C@H](c1ccc(O)cc1)[C@@H](CC)c1ccc(O)cc1`: the Potency result was “inactive”.

For `Cc1c(-c2ccccc2)oc2c(C(=O)OCCN3CCCCC3)cccc2c1=O`, the Potency result is “inactive”.

Regarding `CCCCCCCCCCCCCCCCO`, the Potency entry was “inactive”.

As to `Oc1ccccc1C=NCc1ccccc1`, the Potency result is “inactive”.

Consider `CCN(CC)CCNC(=O)COc1ccc(OC)cc1`, for which the Potency result was “inactive”.

Consider `COc1cc(N)c(Cl)cc1C(=O)NC1CCN(Cc2ccccc2)CC1`, for which the Potency entry was “inactive”.

Take `Cc1cc(NS(=O)(=O)c2ccc(N)cc2)nc(C)n1`: the Potency result was “inactive”.

Take `CC(=O)OC[C@H]1O[C@@H](n2ncc(=O)[nH]c2=O)[C@H](OC(C)=O)[C@@H]1OC(C)=O`: the Potency result is “inactive”.

As to `CCOc1ccccc1OCCN[C@H](C)Cc1ccc(OC)c(S(N)(=O)=O)c1`, the Potency result is “inactive”.

`O=C(NCCc1c[nH]c2ccccc12)c1cccnc1`: the Potency result is “inactive”.

On to `Cc1ccccc1OCC(O)CO` (stereo not given), for which the Potency result was “inactive”.

Turning to `Cc1cc(C)cc(OCC2CNC(=O)O2)c1` (stereo not given), the Potency entry was “inactive”.

For `CCOc1cc(OCC)c(C(=O)CCC(=O)O)cc1OCC`, the Potency entry is “inactive”.

In the case of `N#CCC(=O)NN`, the Potency result was “inactive”.

In the case of `O=C(O)C(Cc1cc(I)c(O)c(I)c1)c1ccccc1` (stereo not given), the Potency entry was “inactive”.

Take `CCCCCCCC/C=C\CCCCCCCCN`: the Potency entry is “inactive”.

For `CC1=C(C(=O)O)N2C(=O)[C@@H](NC(=O)[C@H](N)c3ccccc3)[C@H]2SC1`, the Potency entry is “inactive”.

Consider `CCN(CC)CCNc1ccc(CO)c2sc3ccccc3c(=O)c12`, for which the Potency is 1.58 µM (active).

As to `Cl/C(=C\n1cncn1)c1ccc(Cl)cc1Cl`, the Potency result was “inactive”.

With `CCCCCCCCCCCCCCCC(=O)O`, the Potency result was “inactive”.

With `CC(C)CCCC(C)N` (stereo not given), the Potency result was “inactive”.

For `CCOC(=O)c1ccc(N)cc1`, the Potency result is “inactive”.

As for `Cc1c[nH]c2ccccc12`, the Potency entry was “inactive”.

The subject of the next experiment is CP266. The experiment is described as above. As to conditions: P. falciparum in erythrocytes, SYBR Green DNA, 72 h; series mostly up to 28.7 µM. Put shortly: as §1
With `C#C[C@]1(O)CC[C@H]2[C@@H]3CCc4cc(OC)ccc4[C@H]3CC[C@@]21C`, the Potency result was “inactive”.

With `CCCCNC(=O)NS(=O)(=O)c1ccc(N)cc1`, the Potency result was “inactive”.

Turning to `Nc1ccc(C(=O)NCC(=O)O)cc1`, the Potency result is “inactive”.

As for `OC1C(O)C(O)C(O)C(O)C1O` (stereo not given), the Potency result is “inactive”.

For `O=S(=O)(O)c1ccc(O)cc1`, the Potency entry is “inactive”.

Consider `COc1cc(C(=O)NCc2ccc(OCCN(C)C)cc2)cc(OC)c1OC`, for which the Potency result was “inactive”.

On to `COc1cc(C)nc(-n2nc(C)cc2OC)n1`, for which the Potency entry is “inactive”.

As to `CC(=O)Oc1ccc(C)cc1`, the Potency entry was “inactive”.

With `CC(=O)NC(=O)c1ccccc1O`, the Potency result was “inactive”.

`FC(F)(F)C(F)(F)C(F)(F)C(F)(F)C(F)(F)C(F)(F)C(F)(F)C(F)(F)Br`: the Potency result is “inactive”.

Regarding `c1ccc(-c2nc[nH]c2-c2ccccc2)cc1`, the Potency result is “inactive”.

Consider `CCNC(=O)NCc1cccc(Cl)c1`, for which the Potency result is “inactive”.

As for `O=C(O)Cc1csc(-c2ccc(Cl)cc2)n1`, the Potency result is “inactive”.

Turning to `Nc1nc(-c2ccccc2)c(Br)c(=O)[nH]1`, the Potency entry was “inactive”.

As to `O=c1[nH]c(=O)n([C@H]2C[C@H](O)[C@@H](CO)O2)cc1F`, the Potency result is “inactive”.

Regarding `CC(=O)Nc1ncc([N+](=O)[O-])s1`, the Potency result is “inactive”.

Turning to `Cc1cccc(C)c1NC(=O)CN1CCCCCC1`, the Potency result is “inactive”.

Take `CC[C@H](c1ccc(O)cc1)[C@@H](CC)c1ccc(O)cc1`: the Potency entry is “inactive”.

As to `Cc1c(-c2ccccc2)oc2c(C(=O)OCCN3CCCCC3)cccc2c1=O`, the Potency result is “inactive”.

For `CCCCCCCCCCCCCCCCO`, the Potency entry was “inactive”.

As to `Oc1ccccc1C=NCc1ccccc1`, the Potency entry is “inactive”.

As for `CCN(CC)CCNC(=O)COc1ccc(OC)cc1`, the Potency entry was “inactive”.

For the molecule `COc1cc(N)c(Cl)cc1C(=O)NC1CCN(Cc2ccccc2)CC1`, the Potency entry is “inactive”.

On to `Cc1cc(NS(=O)(=O)c2ccc(N)cc2)nc(C)n1`, for which the Potency entry is “inactive”.

As for `CC(=O)OC[C@H]1O[C@@H](n2ncc(=O)[nH]c2=O)[C@H](OC(C)=O)[C@@H]1OC(C)=O`, the Potency result is “inactive”.

Regarding `CCOc1ccccc1OCCN[C@H](C)Cc1ccc(OC)c(S(N)(=O)=O)c1`, the Potency entry was “inactive”.

Consider `O=C(NCCc1c[nH]c2ccccc12)c1cccnc1`, for which the Potency result was “inactive”.

Take `Cc1ccccc1OCC(O)CO` (stereo not given): the Potency entry was “inactive”.

For the molecule `Cc1cc(C)cc(OCC2CNC(=O)O2)c1` (stereo not given), the Potency result is “inactive”.

As to `CCOc1cc(OCC)c(C(=O)CCC(=O)O)cc1OCC`, the Potency result was “inactive”.

Turning to `N#CCC(=O)NN`, the Potency result was “inactive”.

Regarding `O=C(O)C(Cc1cc(I)c(O)c(I)c1)c1ccccc1` (stereo not given), the Potency result is “inactive”.

`CCCCCCCC/C=C\CCCCCCCCN`: the Potency entry was “inactive”.

Consider `CC1=C(C(=O)O)N2C(=O)[C@@H](NC(=O)[C@H](N)c3ccccc3)[C@H]2SC1`, for which the Potency result was “inactive”.

As to `CCN(CC)CCNc1ccc(CO)c2sc3ccccc3c(=O)c12`, the Potency was 5.36 µM (active).

With `Cl/C(=C\n1cncn1)c1ccc(Cl)cc1Cl`, the Potency entry is “inactive”.

With `CCCCCCCCCCCCCCCC(=O)O`, the Potency entry was “inactive”.

For the molecule `CC(C)CCCC(C)N` (stereo not given), the Potency result is “inactive”.

Take `CCOC(=O)c1ccc(N)cc1`: the Potency entry is “inactive”.

For the molecule `Cc1c[nH]c2ccccc12`, the Potency entry is “inactive”.
